A short description of experiment [1]: qHTS Assay for Identification of Small Molecule Agonists for Hypoxia Response Element Signaling Pathway (AID 914; active = well fitted activation curve with a large enough effect in the signal ratio, with a control signal flat, not every such curve was filed as active; the % refers to the signal ratio; also: % of control where 0% means no effect). As to conditions: ME-180 (cervical carcinoma) HRE-bla reporter, beta-lactamase ratio, CoCl2, 17 h; activation: stronger effect = higher value. The method, boiled down:
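AC50 values come from titration-series %Activity, taken as the 460/530nm ratio of CCF4 fluorescence (excitation 405nm). CellSensor HRE-bla ME-180 cells were treated 17 hours at 37 C with compound plus an EC50 level of CoCl2.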
A general note: Quantitative high-throughput screening tests each substance at several concentrations.

Experiment [2] addresses Lysosomal acid glucosylceramidase (Homo sapiens) (UniProt P04062). In words: Glucocerebrosidase-p2 (AID 348; in the data active = potency below about 10 µM; also: potency is read from the fitted curve at half-maximal effect). To be noted: purified GBA, blue fluorogenic substrate, 40 min. The method, boiled down: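 Normal human glucocerebrosidase (0.2 nM) with blue fluorogenic substrate (80 uM final) in citrate/phosphate pH 5.9 with 10mM sodium taurocholate, 0.01% tween-20; 40 min RT, NaOH/glycine stop; fluorescence Ex 365/Em 440; AC50 from a titration from 0.6 nM upwards.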

The target in experiment [3] is Lysosomal alpha-glucosidase (Homo sapiens) (UniProt P10253). In words: Confirmation of Inhibitors and Activators of Purified Human alpha-Glucosidase (AID 2115; active = well fitted curve in either direction with a large enough effect). As to conditions: purified human GAA enzyme activity; series mostly up to 76.2 µM. The method, boiled down:
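Fluorogenic 4-MU-substrate hydrolysis (400 uM substrate, 4 nM human enzyme) over 20 min at room temperature, pH 5.0 citrate buffer plus 0.005% Tween-20; NaOH/glycine stop, then ex 365/em 440 nm read. Titration up to 77 uM; Hill-equation AC50, normalized to no-enzyme and full-activity controls.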

Experiment [4] concerns the target Estrogen receptor (Homo sapiens) (UniProt P03372). In words: qHTS assay for small molecule antagonists of estrogen receptor alpha signaling (AID 588513; active = well fitted curve in the direction sought with a large enough effect in the signal ratio, with a control signal flat, not every such curve was filed as active; the % refers to the signal ratio; also: % is scaled to controls: 0 for no effect and ±100 for the full control effect). To be noted: ER-alpha-UAS-bla HEK293, beta-lactamase ratio, antagonist mode; series mostly up to 76.9 µM. The method, boiled down: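 ER-alpha-UAS-bla GripTite HEK 293 cells in 2% charcoal/dextran-treated FBS medium; compounds titrated (1:2, duplicate), then stimulated with 0.5 nM 17-beta-estradiol for 18 h at 37C. CCF4 beta-lactamase fluorescence; Hill-fit IC50 and efficacy.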

In experiment [5] the target is Glucocorticoid receptor (Homo sapiens) (UniProt P04150). Kind of experiment: qHTS assay for small molecule agonists of glucocorticoid receptor signaling (AID 588532; active = well fitted curve in the direction sought with a large enough effect in the signal ratio, with a control signal flat; the % refers to the signal ratio;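 also: 100% = dexamethasone at 0.1 µM and 0% = DMSO only wells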). To be noted: HeLa MMTV-bla, beta-lactamase ratio, agonist, 18 h; stronger effect = higher value; percent of dexamethasone control, DMSO zero. The essentials:
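Quantitative HTS using CellSensor MMTV-bla HeLa cells in charcoal/dextran-treated serum; compounds tested up to 92 uM. After 18 h at 37 C, CCF4 dye reported reporter induction.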

The target is the same in experiment [6]. In words: qHTS assay for small molecule antagonists of glucocorticoid receptor signaling (AID 588533; active = well fitted inhibition curve with a large enough effect in the signal ratio, with a control signal flat, not every such curve was filed as active; the % refers to the signal ratio;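 also: cells stimulated with 2 nM dexamethasone as agonist; % is scaled to controls: 0 for no effect and ±100 for the full control effect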). To be noted: HeLa MMTV-bla, GRE beta-lactamase ratio, antagonist mode, 18 h; series mostly up to 76.8 µM. The essentials: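 Antagonist-mode qHTS: compound titrations added to GRE-bla HeLa cells, then dexamethasone 2 nM final; 18 h, 37 C. CCF4 FRET fluorescence normalized to dexamethasone and DMSO; IC50 from Hill fit.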

Experiment [7] addresses Peroxisome proliferator-activated receptor gamma (Homo sapiens) (UniProt P37231). In words: qHTS assay for small molecule agonists of peroxisome proliferator-activated receptor gamma signaling (AID 588536; active = well fitted curve in the direction sought with a large enough effect in the signal ratio, with a control signal flat, not every such curve was filed as active; the % refers to the signal ratio). To be noted: HEK293 PPARg-UAS-bla, beta-lactamase ratio, 16 h, percent of rosiglitazone response, DMSO as zero; series mostly up to 76.7 µM. The method, boiled down: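 Beta-lactamase reporter read-out: CCF4 fluorescence (ex 405, em 460/530 nm) after 2 h at RT. HEK293 GeneBLAzer cells were treated for 16 h at 37 C. Hill fits gave EC50 and efficacy versus 2 uM rosiglitazone (100%) and DMSO (0%).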

Experiment [8] shares this target. Kind of experiment: qHTS assay for small molecule antagonists of peroxisome proliferator-activated receptor gamma signaling (AID 588537; active = well fitted inhibition curve with a large enough effect in the signal ratio, with a control signal flat, not every such curve was filed as active; the % refers to the signal ratio;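 also: reporter cells co-stimulated with 50 nM rosiglitazone agonist during compound treatment; % of control where 0% means no effect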). As to conditions: HEK293 PPARg-UAS-bla, beta-lactamase ratio, antagonist mode; series mostly up to 76.8 µM. The method, boiled down: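 Cell-based beta-lactamase assay; GW9662 served as the antagonist control. Stimulation used rosiglitazone, final 50 nM, 16 h, 37 C.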

Experiment [9] addresses Vitamin D3 receptor (Homo sapiens) (UniProt P11473). Kind of experiment: qHTS assay for small molecule antagonists of vitamin D receptor signaling (AID 588541; calls by dose curve;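 also: receptor activated by calcitriol during compound treatment; % is scaled to controls: 0 for no effect and ±100 for the full control effect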). To be noted: HEK293T VDR-UAS-bla, beta-lactamase ratio, antagonist mode; series mostly up to 76.7 µM. The essentials: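 Antagonist-mode beta-lactamase reporter assay: HEK293T VDR-UAS-bla cells were exposed to titrated compound alongside 1-alpha,25-dihydroxyvitamin D3 at 3 nM final for 16 h. Values were normalized to the 50 nM agonist control and DMSO basal, with IC50 and efficacy from Hill equation fits.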

Experiment [10] in a line: qHTS assay for small molecule agonists of retinoid X receptor alpha signaling (AID 588544; calls by dose curve;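 as to activation: 0% = DMSO basal wells and 100% = reference agonist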). To be noted: HEK293T RXRa-UAS-bla, beta-lactamase reporter, 18 h; 530 nm emission.
The target of experiment [11] is Retinoic acid receptor RXR-alpha (Homo sapiens) (UniProt P19793). The experiment is described as above. To be noted: HEK293T RXRa-UAS-bla, beta-lactamase reporter, 18 h; series mostly up to 76.7 µM.
The nature of experiment [12]: qHTS assay for small molecule antagonists of retinoid X receptor alpha signaling (AID 588546; active = well fitted inhibition curve with a large enough effect in the signal ratio, with a control signal flat, not every such curve was filed as active; the % refers to the signal ratio;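 also: cells stimulated with 9-cis-retinoic acid as agonist; % is scaled to controls: 0 for no effect and ±100 for the full control effect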). To be noted: HEK293T RXRa-UAS-bla, beta-lactamase ratio, antagonist mode; measured here: W530 green channel, cytotoxicity proxy. The essentials: (§1)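 Beta-lactamase reporter inhibition, read as CCF4 fluorescence ratio (ex 405, em 460/530 nm) after 2 h at RT. HEK293T UAS-bla cells, 2500/well, were stimulated with 9-cis-RA at 500 or 100 nM final alongside test compound for 18 h at 37 C.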

Experiment [13] concerns the target Retinoic acid receptor RXR-alpha (Homo sapiens) (UniProt P19793). Described as above. To be noted: HEK293T RXRa-UAS-bla, beta-lactamase ratio, antagonist mode. The method, boiled down:
as §1

The nature of experiment [14]: qHTS assay for small molecule agonists of the antioxidant response element (ARE) signaling pathway (AID 651741; active = well fitted activation curve with a large enough effect in the signal ratio; the % refers to the signal ratio; also: potency is read from the fitted curve at half-maximal effect). As to conditions: HepG2 ARE-bla reporter, beta-lactamase FRET ratio, 16 h; series mostly up to 96 µM. The method, boiled down: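 Agonist activity is measured as ARE-driven beta-lactamase expression in a stable HepG2 reporter line, using 16 h compound treatment at 37 C and a FRET substrate fluorescence readout after 2 h.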

Experiment [15] in a line: qHTS assay for environmental chemicals that activate the Aryl hydrocarbon Receptor (AhR) signaling pathway (AID 651777). Also: potency is read from the fitted curve at half-maximal effect; nearly all actives have a fitted effect of over 15% in size. To be noted: 1A2-DRE human hepatoma cells, luciferase, 24 h; activation: stronger effect = higher value. The method, boiled down:
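Luminescence (One-Glo, 30 min, room temperature) reports AhR-driven luciferase in stably transfected human hepatoma cells bearing DRE and CYP1A2 promoter. Cells (1,200/well) were treated with compound for 24 hr at 37 C in qHTS format.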

In experiment [16] the target is Luciferin 4-monooxygenase (Photinus pyralis) (UniProt P08659). In words: Biochemical firefly luciferase enzyme assay for NPC (AID 624030).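 Also: purified P. pyralis luciferase at 10 nM with luciferin and ATP substrate; 0% = DMSO and -100% = full luciferase inhibition by PTC124 control; nearly all actives have a fitted effect of over 70% in size.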 To be noted: purified P. pyralis luciferase, luminescence, 5 min; series mostly up to 58.6 µM. The essentials:
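Direct inhibition of firefly luciferase enzyme (10 nM final, 50 mM Tris Acetate) assessed by luminescence within 5 minutes. Percent activity scaled between DMSO and PTC124 positive control, with concentration-effect curves classified by fit quality and response.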

Experiment [17] concerns CP266. Kind of experiment: qHTS profiling for inhibitors of Plasmodium falciparum proliferation (AID 504749). Also: nearly all actives have a fitted effect of over 60% in size. Also: potency is read from the fitted curve at half-maximal effect. As to conditions: P. falciparum in erythrocytes, SYBR Green DNA, 72 h; series mostly up to 28.7 µM. The essentials: (§2)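 In a 72 h erythrocytic culture (37 C, humidified, 5% CO2) at 2.5% hematocrit and 0.3% starting parasitemia, compounds were tested; SYBR Green I in detergent lysis buffer stained parasite DNA overnight.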

Experiment [18] has as its system PC15. The description is as above. To be noted: P. falciparum in erythrocytes, SYBR Green DNA, 72 h; series mostly up to 28.7 µM. The essentials:
as §2

Experiment [19] in a line: S16 Schwann cell viability assay (CellTiter-Glo assay) (AID 624031).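 Also: cellular ATP luminescence as a viability measure; plate controls were DMSO-treated cells for no effect and cell-free wells for full effect; nearly all actives have a fitted effect of over 70% in size.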 To be noted: S16 rat Schwann cells viability, 24 h; series mostly up to 57.5 µM. The method, boiled down: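 CellTiter-Glo ATP luminescence counter-screen in untransfected S16 rat Schwann cells, 24h compound exposure at 37 degree Celsius after overnight seeding (500-750 cells/well); response scaled between cell-free wells and DMSO (0% activity), curves classed by r2 and magnitude.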
Background: In ATP-based viability assays light output follows the ATP content of the culture.

Experiment [20] deals with FAB9. Kind of experiment: qHTS profiling for inhibitors of Plasmodium falciparum proliferation (AID 504749). Also: nearly all actives have a fitted effect of over 60% in size. Also: potency is read from the fitted curve at half-maximal effect. As to conditions: P. falciparum in erythrocytes, SYBR Green DNA, 72 h; series mostly up to 28.7 µM. The method, boiled down: as §2

SMILES strings stand for the structures. Records with an inconclusive call do not appear. Activity calls are given as the source filed them. Unless noted, calls follow the shape of the dose curve; as a rule, active = well fitted curve in the direction sought with a large enough effect; inconclusive = small, poorly fitted or top-dose-only effect, or another doubt; inactive = no such curve, though single readings can be large; an effect the other way counts as inactive or inconclusive.

The record followed here is PubChem BioAssay (NCATS).

Retinoic acid receptor RXR-alpha (Homo sapiens), sequence (P19793 whole entry, looked up): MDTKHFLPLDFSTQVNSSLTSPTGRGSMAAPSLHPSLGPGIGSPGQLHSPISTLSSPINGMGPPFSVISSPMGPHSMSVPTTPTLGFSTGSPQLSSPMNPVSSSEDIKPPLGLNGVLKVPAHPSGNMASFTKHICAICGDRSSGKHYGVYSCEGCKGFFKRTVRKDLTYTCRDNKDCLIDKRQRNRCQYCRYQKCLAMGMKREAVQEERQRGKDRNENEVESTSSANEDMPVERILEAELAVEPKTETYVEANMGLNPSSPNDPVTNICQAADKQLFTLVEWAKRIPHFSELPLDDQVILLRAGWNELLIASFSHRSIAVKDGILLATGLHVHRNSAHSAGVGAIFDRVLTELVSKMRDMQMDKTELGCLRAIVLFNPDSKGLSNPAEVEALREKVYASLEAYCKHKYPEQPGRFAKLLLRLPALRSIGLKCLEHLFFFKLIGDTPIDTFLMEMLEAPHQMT
Glucocorticoid receptor (Homo sapiens), sequence (P04150 whole entry, looked up): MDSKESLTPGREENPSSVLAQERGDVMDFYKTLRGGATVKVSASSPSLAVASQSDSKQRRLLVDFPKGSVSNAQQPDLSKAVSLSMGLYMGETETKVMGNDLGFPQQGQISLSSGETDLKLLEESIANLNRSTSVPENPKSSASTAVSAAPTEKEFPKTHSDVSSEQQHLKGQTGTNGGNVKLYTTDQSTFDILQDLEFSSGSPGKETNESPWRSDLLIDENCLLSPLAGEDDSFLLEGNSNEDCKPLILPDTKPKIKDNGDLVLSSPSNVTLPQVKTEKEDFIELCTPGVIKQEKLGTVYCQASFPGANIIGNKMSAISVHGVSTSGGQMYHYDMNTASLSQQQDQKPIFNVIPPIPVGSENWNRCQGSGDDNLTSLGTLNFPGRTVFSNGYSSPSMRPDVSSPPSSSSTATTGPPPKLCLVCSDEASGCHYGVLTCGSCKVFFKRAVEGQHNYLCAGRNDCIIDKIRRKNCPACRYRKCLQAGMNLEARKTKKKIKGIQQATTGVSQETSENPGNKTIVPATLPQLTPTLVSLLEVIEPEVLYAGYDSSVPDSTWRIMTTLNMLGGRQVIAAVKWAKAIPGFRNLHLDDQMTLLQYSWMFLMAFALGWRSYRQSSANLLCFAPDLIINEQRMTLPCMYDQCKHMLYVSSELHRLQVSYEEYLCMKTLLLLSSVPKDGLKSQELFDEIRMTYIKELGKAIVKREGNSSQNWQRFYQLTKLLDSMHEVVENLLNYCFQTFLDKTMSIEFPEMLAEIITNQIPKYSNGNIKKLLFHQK
Luciferin 4-monooxygenase (Photinus pyralis), sequence (P08659 whole entry, looked up): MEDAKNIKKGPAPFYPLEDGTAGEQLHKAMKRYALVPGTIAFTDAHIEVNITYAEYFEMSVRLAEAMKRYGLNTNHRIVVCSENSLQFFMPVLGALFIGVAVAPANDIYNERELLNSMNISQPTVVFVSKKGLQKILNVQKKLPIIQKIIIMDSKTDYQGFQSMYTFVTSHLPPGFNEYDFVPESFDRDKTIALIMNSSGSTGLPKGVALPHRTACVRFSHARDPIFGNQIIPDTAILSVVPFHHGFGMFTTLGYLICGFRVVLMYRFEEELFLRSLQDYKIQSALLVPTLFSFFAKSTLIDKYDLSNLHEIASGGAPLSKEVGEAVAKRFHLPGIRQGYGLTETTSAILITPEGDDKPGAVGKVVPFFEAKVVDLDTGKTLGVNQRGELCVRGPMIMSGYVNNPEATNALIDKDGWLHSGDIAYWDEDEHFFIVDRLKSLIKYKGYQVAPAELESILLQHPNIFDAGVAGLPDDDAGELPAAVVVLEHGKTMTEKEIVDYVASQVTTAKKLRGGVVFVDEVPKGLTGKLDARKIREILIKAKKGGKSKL
Peroxisome proliferator-activated receptor gamma (Homo sapiens), sequence (P37231 whole entry, looked up): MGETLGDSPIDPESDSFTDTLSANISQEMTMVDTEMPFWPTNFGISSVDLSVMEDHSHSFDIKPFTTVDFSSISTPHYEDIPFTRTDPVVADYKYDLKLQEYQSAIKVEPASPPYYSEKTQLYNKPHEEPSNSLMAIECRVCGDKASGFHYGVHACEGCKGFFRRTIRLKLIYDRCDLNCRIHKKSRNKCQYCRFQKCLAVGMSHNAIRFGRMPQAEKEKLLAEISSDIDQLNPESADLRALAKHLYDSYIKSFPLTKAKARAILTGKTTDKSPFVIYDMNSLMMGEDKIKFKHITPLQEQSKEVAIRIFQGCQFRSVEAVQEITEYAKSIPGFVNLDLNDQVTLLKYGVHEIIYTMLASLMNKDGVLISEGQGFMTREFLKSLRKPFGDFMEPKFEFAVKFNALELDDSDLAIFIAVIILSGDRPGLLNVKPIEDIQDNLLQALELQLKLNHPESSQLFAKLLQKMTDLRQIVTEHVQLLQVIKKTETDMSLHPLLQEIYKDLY
Lysosomal acid glucosylceramidase (Homo sapiens), sequence (P04062 whole entry, looked up): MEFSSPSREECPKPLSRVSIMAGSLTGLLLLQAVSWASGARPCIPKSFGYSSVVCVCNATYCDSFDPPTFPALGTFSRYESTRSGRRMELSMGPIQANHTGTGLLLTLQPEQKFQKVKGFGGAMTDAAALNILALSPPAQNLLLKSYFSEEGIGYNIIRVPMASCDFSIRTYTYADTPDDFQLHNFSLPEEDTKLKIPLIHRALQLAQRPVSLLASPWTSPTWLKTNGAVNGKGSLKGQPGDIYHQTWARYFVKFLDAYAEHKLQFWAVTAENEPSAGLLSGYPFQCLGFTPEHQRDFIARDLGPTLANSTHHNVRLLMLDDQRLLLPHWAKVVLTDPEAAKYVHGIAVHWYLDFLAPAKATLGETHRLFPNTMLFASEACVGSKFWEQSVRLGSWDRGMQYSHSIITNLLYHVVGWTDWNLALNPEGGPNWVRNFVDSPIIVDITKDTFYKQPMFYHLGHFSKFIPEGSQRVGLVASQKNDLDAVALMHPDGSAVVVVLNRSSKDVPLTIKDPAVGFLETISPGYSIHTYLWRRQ
Estrogen receptor (Homo sapiens), sequence (P03372 whole entry, looked up): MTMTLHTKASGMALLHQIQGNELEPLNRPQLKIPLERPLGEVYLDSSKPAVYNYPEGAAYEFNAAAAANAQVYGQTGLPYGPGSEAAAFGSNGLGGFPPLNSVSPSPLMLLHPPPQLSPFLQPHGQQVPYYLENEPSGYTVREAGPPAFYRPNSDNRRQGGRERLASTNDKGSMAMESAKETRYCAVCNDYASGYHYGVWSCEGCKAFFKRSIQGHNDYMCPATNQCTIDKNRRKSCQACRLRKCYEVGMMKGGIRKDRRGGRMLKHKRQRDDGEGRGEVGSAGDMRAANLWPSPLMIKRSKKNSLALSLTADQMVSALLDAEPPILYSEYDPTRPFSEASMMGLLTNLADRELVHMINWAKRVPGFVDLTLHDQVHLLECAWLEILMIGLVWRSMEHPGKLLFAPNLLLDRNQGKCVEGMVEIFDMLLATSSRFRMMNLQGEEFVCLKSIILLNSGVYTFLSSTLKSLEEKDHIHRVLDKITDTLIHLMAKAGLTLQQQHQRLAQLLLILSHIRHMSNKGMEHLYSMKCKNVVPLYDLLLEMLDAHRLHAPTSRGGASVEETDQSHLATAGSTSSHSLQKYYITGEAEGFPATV
Vitamin D3 receptor (Homo sapiens), sequence (P11473 whole entry, looked up): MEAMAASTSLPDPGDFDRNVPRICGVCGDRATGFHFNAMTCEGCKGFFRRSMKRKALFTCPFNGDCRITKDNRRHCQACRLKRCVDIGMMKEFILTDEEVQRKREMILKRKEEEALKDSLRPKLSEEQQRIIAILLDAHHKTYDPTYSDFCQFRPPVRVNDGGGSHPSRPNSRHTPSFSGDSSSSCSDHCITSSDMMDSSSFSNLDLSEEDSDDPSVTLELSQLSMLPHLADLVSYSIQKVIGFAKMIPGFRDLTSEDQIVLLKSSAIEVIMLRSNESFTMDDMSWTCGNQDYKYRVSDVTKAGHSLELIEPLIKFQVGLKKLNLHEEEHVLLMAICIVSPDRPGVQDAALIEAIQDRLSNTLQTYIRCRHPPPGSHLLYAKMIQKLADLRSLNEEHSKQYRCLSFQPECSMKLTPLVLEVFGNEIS

Regarding `NC[C@H](CP(=O)(O)O)c1ccc(Cl)cc1`, in [1], the activation is -2.39% (inactive).

In the case of `O=C1C2CCN(CC2)C1(CO)CO`, the Potency in experiment [2] was > 11.4 µM (inactive).

Turning to `O[C@H]1[C@H](O)[C@@H](O)CN2CC[C@H](O)[C@H]12`, the result in experiment [3] was inactive.

On to `Cc1ccc2cc3c(ccc4ccccc43)c3c2c1CC3`, for which the Potency entry in experiment [4], in experiment [6] and in experiment [8] was “inactive” in each case. The activation in experiment [5] is 4.51% (inactive). In addition, the result in experiment [7], in experiment [9] and in experiment [11] was inactive. Also, the max response in experiment [10] was 0.698%; in [12], 24.7%; in [13], -30.8% (inactive). Besides, the Potency in [14] was 2.17 µM (active); in experiment [15], 8.91 µM (active).

As for `CC(C)[C@@]1(NC(=O)[C@H]2CC3c4cccc5[nH]cc(c45)C[C@H]3N(C)C2)O[C@@]2(O)C3CCCN3C(=O)[C@@H](Cc3ccccc3)N2C1=O` (stereo not given in full), the Potency result in experiment [16] was “inactive”. Moreover, the figures for the Potency in experiment [17] and in experiment [18] were 6.01 µM (active) and 1.78 µM (active), respectively.

For the compound `CCN1C[C@]2(COC)[C@H](O)C[C@H](OC)[C@]34C1C([C@H](OC)[C@H]23)[C@]1(OC(C)=O)C2[C@@H](OC(=O)c3ccccc3)C(O)(C[C@H]24)[C@@H](OC)[C@@H]1O`, the Potency result in experiment [16], in experiment [19], in experiment [17], in experiment [20] and in experiment [18] was “inactive” in each case.

Consider `O=C(O)c1ccccc1-c1c2cc(Br)c(=O)cc-2oc2[c]([Hg])c(O)c(Br)cc12`, for which the Potency entry in experiment [19] and in experiment [20] was “inactive” throughout.
